In all, about 310,000 compounds went through this assay and about 14,000 (4.5%) showed an effect of 50% or more. Effects have a minus sign here. The sample holds strong results, similar compounds and a random draw of the others, so the mix is not that of the screen.
These compounds were tested against human ether-à-go-go-related gene (hERG) potassium channel (human, UniProt Q12809) (assay: primary screen, population patch clamp on CHO cells stably expressing hERG; higher = less effect of the substance).
Chain of human ether-à-go-go-related gene (hERG) potassium channel (Q12809 whole entry, looked up): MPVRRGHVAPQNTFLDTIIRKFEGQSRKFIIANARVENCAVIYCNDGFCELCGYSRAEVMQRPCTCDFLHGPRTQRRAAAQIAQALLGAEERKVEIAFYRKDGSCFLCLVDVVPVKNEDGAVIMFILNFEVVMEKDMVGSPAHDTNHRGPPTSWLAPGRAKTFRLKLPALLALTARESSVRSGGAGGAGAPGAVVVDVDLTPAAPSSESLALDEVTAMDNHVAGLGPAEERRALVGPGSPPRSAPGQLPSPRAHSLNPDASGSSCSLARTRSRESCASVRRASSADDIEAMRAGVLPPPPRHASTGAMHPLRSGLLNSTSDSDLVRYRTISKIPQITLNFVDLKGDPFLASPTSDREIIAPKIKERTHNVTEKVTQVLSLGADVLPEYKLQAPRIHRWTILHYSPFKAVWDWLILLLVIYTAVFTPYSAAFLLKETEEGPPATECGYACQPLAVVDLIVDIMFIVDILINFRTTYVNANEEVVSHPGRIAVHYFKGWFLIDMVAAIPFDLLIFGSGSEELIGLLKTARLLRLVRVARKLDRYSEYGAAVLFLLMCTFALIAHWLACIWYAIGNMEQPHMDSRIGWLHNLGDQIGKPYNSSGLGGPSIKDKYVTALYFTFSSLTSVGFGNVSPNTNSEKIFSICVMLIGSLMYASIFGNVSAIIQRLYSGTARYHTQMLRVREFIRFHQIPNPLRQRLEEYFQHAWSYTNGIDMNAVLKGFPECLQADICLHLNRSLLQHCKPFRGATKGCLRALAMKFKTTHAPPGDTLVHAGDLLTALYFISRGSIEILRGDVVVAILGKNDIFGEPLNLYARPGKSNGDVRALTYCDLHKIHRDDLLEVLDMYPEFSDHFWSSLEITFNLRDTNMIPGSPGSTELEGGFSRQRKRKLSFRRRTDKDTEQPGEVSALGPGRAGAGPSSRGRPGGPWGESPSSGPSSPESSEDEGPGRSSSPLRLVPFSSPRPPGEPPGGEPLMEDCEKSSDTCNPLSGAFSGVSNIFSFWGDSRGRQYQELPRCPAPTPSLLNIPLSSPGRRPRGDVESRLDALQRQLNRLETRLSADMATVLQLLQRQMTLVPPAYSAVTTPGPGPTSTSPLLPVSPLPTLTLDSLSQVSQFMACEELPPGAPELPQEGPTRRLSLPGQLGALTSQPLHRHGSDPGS
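Also: peak tail current of the secondary pulse compared with the same well before compound.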

Going from `C=C(C)CN1CCN(S(=O)(=O)c2ccc(C)c(N(C)S(=O)(=O)c3ccc(C)cc3)c2C)CC1` to `Cc1ccc(S(=O)(=O)N(C)c2c(C)ccc(S(=O)(=O)N3CCN(C)CC3)c2C)cc1`, the “hERG current change (%, negative = inhibition) at 10uM” value falls from -2.33% to -60.8%.

Going from `Cc1ccc(S(=O)(=O)N(C)c2c(C)ccc(S(=O)(=O)N3CCN(C=O)CC3)c2C)cc1` to `Cc1ccc(N2C(=O)CS(=O)(=O)CC2=O)cc1`, the “hERG current change (%, negative = inhibition) at 10uM” value rises from -42.8% to 22.9%.

Going from `N#Cc1c(Nc2ccccc2)sc(C(=O)c2ccccc2)c1N` to `O=C(O)c1cccc(Nc2c3ccccc3nc3ccccc23)c1`, the “hERG current change (%, negative = inhibition) at 10uM” value rises from -7.02% to 19.7%.

First: O=C(O)c1cccc([N+](=O)[O-])c1C(=O)Nc1cccc2ccccc12
Second: O=C(Nc1c2c(nc3ccccc13)CCCC2)c1ccccc1Cl
The “hERG current change (%, negative = inhibition) at 10uM” value of the first is higher: 21.9% for the first, 17.2% for the second.

Going from `C[C@@H]1CC=C[C@H]2[C@H]1C(=O)N(Cc1ccccc1)[C@H]2c1ccc(/C=C/c2ccccc2)cc1F` to `CC(=O)c1cccc(Nc2nc(-c3ccccc3)nc3ccccc23)c1.Cl`, the “hERG current change (%, negative = inhibition) at 10uM” value rises from 4.34% to 26.9%.

First: O=C(CN(Cc1ccco1)C(=O)Cn1nnc(-c2cccs2)n1)NCc1ccccc1
Second: O=C(CN(CCc1ccccc1)C(=O)Cn1nnc(-c2cccs2)n1)NCc1ccco1
The “hERG current change (%, negative = inhibition) at 10uM” value of the first is lower: -51.7% for the first, -38.7% for the second.

Compared with `O=C(CN(Cc1ccco1)C(=O)Cn1nnc(-c2cccs2)n1)NCC1CCCO1` (stereo not drawn), `c1csc(-c2nc(NCC3CCCO3)c3ccccc3n2)c1` (stereo not drawn) is lower in “hERG current change (%, negative = inhibition) at 10uM” value: 6.63% for the first, -20.5% for the second.

Going from `CCSc1nnc(NC(=O)COc2ccc(Cl)cc2)s1` to `COc1ccccc1OCC(=O)Nc1c2c(nn1-c1ccccc1)CS(=O)(=O)C2`, the “hERG current change (%, negative = inhibition) at 10uM” value falls from 24% to -8.22%.

First: CC(=O)C1=C(C)NC(SCC(=O)c2ccc(Cl)c(Cl)c2)=C(C#N)C1c1ccco1 (stereo not drawn)
Second: Cc1c(C)c2cc(Cl)c(OCC(=O)N3C[C@H]4C[C@@H](C3)c3cccc(=O)n3C4)cc2oc1=O
The “hERG current change (%, negative = inhibition) at 10uM” value of the first is higher: 5.27% for the first, 1.78% for the second.

Going from `CCCCC(=O)NC(Nc1cc(C)ccn1)(C(=O)OCC)C(F)(F)F` (stereo not drawn) to `CC[C@H](C)[C@H](NC(N)=O)C(=O)NCCc1ccc(OC)c(OC)c1`, the “hERG current change (%, negative = inhibition) at 10uM” value rises from 2.5% to 20.1%.

First: CCC(C)(C)C1CCC(=NNC(=S)Nc2ccccc2)CC1 (stereo not drawn)
Second: CC(=O)c1cccc(Nc2c3c(nc4ccccc24)CCC3)c1.Cl
The “hERG current change (%, negative = inhibition) at 10uM” value of the first is higher: 11.4% for the first, -68.8% for the second.

First: COC(/C=C/Nc1ccc(OC)cc1)=C(C#N)C#N
Second: COC(/C=C/Nc1ccc(C)cc1)=C(C#N)C#N
The “hERG current change (%, negative = inhibition) at 10uM” value of the first is lower: -59.9% for the first, -38% for the second.

Compared with `COC(/C=C/Nc1ccc(Br)cc1)=C(C#N)C#N`, `CC1(C)Oc2ccc3ccc(=O)oc3c2C(/C=N/O)C1=O` (stereo not drawn) is higher in “hERG current change (%, negative = inhibition) at 10uM” value: -39.3% for the first, 3.87% for the second.

First: CCc1cc2c(CN3CCN(CC)CC3)cc(=O)oc2cc1O
Second: COc1cc(OC)c(OC)cc1CN1CCN(Cc2cccc(F)c2)CC1.O=C(O)C(=O)O
The “hERG current change (%, negative = inhibition) at 10uM” value of the first is lower: -8.81% for the first, 10.2% for the second.

Going from `O=C(CN1C(=O)NC2(CCCCCC2)C1=O)c1ccc(OC(F)F)cc1OC(F)F` to `COc1cccc(CN2CCN(Cc3cc(OC)c(OC)cc3OC)CC2)c1.O=C(O)C(=O)O`, the “hERG current change (%, negative = inhibition) at 10uM” value rises from -35% to -29.1%.

Compared with `COc1cc(CN2CCN(Cc3ccc(SC)cc3)CC2)cc(OC)c1O.O=C(O)C(=O)O`, `COc1cc(OC)c(OC)cc1CN1CCN(Cc2ccc(SC)cc2)CC1.O=C(O)C(=O)O` is higher in “hERG current change (%, negative = inhibition) at 10uM” value: -67.9% for the first, -61.5% for the second.

Compared with `COc1cc(CN2CCN(C(=O)CC(C)C)CC2)cc(OC)c1O.O=C(O)C(=O)O`, `COc1ccc(C(=O)N2CCN(Cc3cc(OC)c(O)c(OC)c3)CC2)cc1OC.O=C(O)C(=O)O` is higher in “hERG current change (%, negative = inhibition) at 10uM” value: -0.00662% for the first, 8.89% for the second.

Going from `O=[N+]([O-])C(=C1Nc2ccccc2N1)/C(Cl)=C(/Cl)Br` to `CC(=O)c1ccc(Nc2c3c(nc4ccccc24)CCCC3)cc1`, the “hERG current change (%, negative = inhibition) at 10uM” value falls from 19.8% to -53.3%.

Going from `Brc1ccc2nc(-c3cccs3)c(NCC3CCCO3)n2c1` (stereo not drawn) to `N#Cc1nc(-c2cccs2)oc1NCC1CCCO1` (stereo not drawn), the “hERG current change (%, negative = inhibition) at 10uM” value rises from -52.6% to -10%.

Going from `Cc1ccccc1C(=O)Nc1c2c(nc3ccccc13)CCCC2` to `CC(NC(=O)C(=O)N1CCOCC1)C(c1cccs1)N1CCN(c2ccc(F)cc2)CC1` (stereo not drawn), the “hERG current change (%, negative = inhibition) at 10uM” value rises from -5.54% to -0.955%.

First: CCC(CC)C(=O)NC12CC3CC(CC(C3)C1)C2
Second: Cc1cccc(CSCCNC(=O)CN(c2cc(C)cc(C)c2)S(C)(=O)=O)c1
The “hERG current change (%, negative = inhibition) at 10uM” value of the first is higher: 5.15% for the first, -23.9% for the second.

— paper PMC4336329 (PLoS ONE, 2015)
